The source of these data is PubChem BioAssay (NCATS).

The structures appear in SMILES notation. Records with an inconclusive call do not appear. Entries that show only a call come without a potency. The source made the active and inactive calls. Calls follow the shape of the dose curve; as a rule, active = well fitted inhibition curve with a large enough effect; inconclusive = small, poorly fitted or top-dose-only effect; inactive = flat fitted curve, though single readings scatter.

Sequence of Calcium and integrin-binding protein 1 (Homo sapiens) (Q99828 whole entry, looked up): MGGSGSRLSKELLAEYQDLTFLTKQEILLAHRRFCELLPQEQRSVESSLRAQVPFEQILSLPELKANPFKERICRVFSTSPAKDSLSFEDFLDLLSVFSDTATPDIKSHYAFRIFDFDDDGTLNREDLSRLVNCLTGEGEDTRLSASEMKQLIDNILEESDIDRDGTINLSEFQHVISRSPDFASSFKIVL

This experiment addresses Calcium and integrin-binding protein 1 (Homo sapiens) (UniProt Q99828). The experiment is described as follows: Primary qHTS for Identification of Calcium Integrin Binding Protein 1 (CIB1) Competitor (AID 1508620). Also: top concentration of the series differs between compounds. To be noted: CIB1-GST / FITC-alphaIIb peptide fluorescence polarization; series mostly up to 114 µM. The gist of the method:
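Fluorescence polarization competition: GST-tagged CIB1 (1 uM final) preincubated with compound 15 min at room temperature, then FITC-labelled alphaIIb peptide (100 nM final) added. After 15 min at room temperature, polarization read at Ex 480/Em 540.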
In general terms: qHTS replaces the single test concentration by a dilution series.
With `C[C@@H]1CN(S(=O)(=O)c2c(F)cccc2F)CCN1S(=O)(=O)c1ccc2c(c1)OCCO2`, the Potency entry is “inactive”.
Under `Brc1ccc(-c2ccc(C3Nc4cccc5cccc(c45)N3)o2)cc1` stands “inactive”; under `CN(C)c1cnc2c(O)ccc(C(=O)O)c2c1`, “inactive”.
Under `Cc1cc(C)nc(NC(=S)N2CCN(c3ncnc4sccc34)CC2)c1` stands “inactive”; under `O=C(O)c1c(-c2ccccc2)no[n+]1[O-]`, “inactive”; under `Cc1c(-c2ccccc2)no[n+]1[O-]`, “inactive”.
Under `COc1ccc(C2Nc3ccccc3C(=O)N2Cc2ccc(-c3ccccc3)cc2)cc1COc1ccc(NC(C)=O)cc1` (stereo not given) stands “inactive”; under `Cc1noc(C)c1-c1ccc2ncnc(NCc3cccc(-c4ccccc4)c3)c2c1`, “inactive”; under `Cc1cccc2c1NC(=O)/C2=C/c1cc(Cl)c(O)c(Cl)c1`, “inactive”.
In the case of `O=S(=O)(c1ccc2c(c1)OCCO2)C1CCN(S(=O)(=O)c2c(F)cccc2F)CC1`, the Potency result is “inactive”.
Under `COc1ccc(Cn2ncc3c4sc(C)cc4n(C)c3c2=O)cc1` stands “inactive”.
Under `COc1cccc(NC(=S)N2CCN(c3ccccc3C(F)(F)F)CC2)n1` stands “inactive”; under `CC(=O)c1cccc(NC(=O)c2cnn3c(C)cc(C)nc23)c1`, “inactive”.
Under `Cc1ccccc1CSc1nc2ncc(Br)cc2[nH]1` stands “inactive”; under `O=C(Nc1ccc(Cl)c(Cl)c1)Nc1nnc(-c2ccc(F)cc2)s1`, “inactive”.
As to `Cc1ccc(N(C)S(=O)(=O)c2ccc3c(c2)CCC(=O)N3)cc1C`, the Potency entry is “inactive”.
Under `Cc1nc(CNc2ncnc3ccc(-c4ccoc4C)cc23)cs1` stands “inactive”.
Under `FC(F)(F)c1cccc(N2CCN(C(=S)Nc3cccnc3)CC2)c1` stands “inactive”; under `COc1ccc(C(=O)O)cc1COc1ccc(NC(C)=O)cc1`, “inactive”.
Under `NC(=O)C1CCN(c2nc(-c3ccc(C(F)(F)F)cc3)cs2)CC1` stands “inactive”; under `O=C1CCc2cc(S(=O)(=O)Nc3ccc4ccccc4c3)ccc2N1`, “inactive”.
Turning to `COc1ccccc1C(=O)NCCc1nc2ccccc2n1CCOc1ccc(C)cc1`, the Potency entry is “inactive”.
For the compound `Cc1noc(C)c1-c1csc(N2CCC(C(N)=O)CC2)n1`, the Potency result was “inactive”.
Consider `Cc1ccc(OCCn2c(CCNC(=O)c3ccccn3)nc3ccccc32)cc1`, for which the Potency result was “inactive”.
Under `CCOC(=O)/C=C/c1cc(F)c(S(=O)(=O)N2CCN(S(=O)(=O)c3ccc4c(c3)OCCO4)CC2)cc1F` stands “inactive”; under `Cc1cc2c(s1)c1cnn(Cc3c(C)cc(F)cc3C)c(=O)c1n2C`, “inactive”; under `O=C1CCCC2=C1C1(CCCC1)N=C(Nc1nc3ccccc3n1Cc1ccccc1)N2`, “inactive”.
Under `Cc1ccc(CCCn2c(CCNC(=O)C3CCCCC3)nc3ccccc32)cc1` stands “inactive”.
Under `Cc1ccnc(NC(=S)N2CCN(c3cccc(Cl)c3Cl)CC2)c1` stands “inactive”.
For `CC(=O)N1CCN(c2ccc(NCc3ccc(-c4cccc(Cl)c4)o3)cc2)CC1`, the Potency result was “inactive”.
Under `COc1ccc(C=O)cc1COc1ccc(NC(C)=O)cc1` stands “inactive”; under `O=C(OCC#CCSc1nnc(-c2cccc3ccccc23)o1)c1cccc(F)c1`, “inactive”.
Regarding `Cc1ccc(OCCn2c(CCNC(=O)c3cccc(C#N)c3)nc3ccccc32)cc1`, the Potency entry was “inactive”.
Under `CN(CCc1ccco1)c1ncnc2ccc(-c3ccc4c(c3)OCO4)cc12` stands “inactive”; under `c1nc(N2CCCCC2)c2cc(-c3ccc4c(c3)OCO4)ccc2n1`, “inactive”.
On to `CNc1sc(-c2cccc3ccccc23)nc1C(=O)OC`, for which the Potency entry is “inactive”.
Under `Cc1ccccc1NS(=O)(=O)c1ccc2c(c1)CCC(=O)N2` stands “inactive”.
Under `O=C(O)c1cccc(-c2noc(-c3cccc(Cl)c3)n2)c1` stands “inactive”.
Under `Cc1ccnc(NC(=S)NC2CN(c3cccc(C(F)(F)F)c3)C2)c1` stands “inactive”; under `CCOc1ccc(CNc2ccc(-c3nc4ccccc4[nH]3)cc2)cc1`, “inactive”.
